From PubChem BioAssay (EPA / NIEHS)
Values joined by “and” are separate entries in the source; they are usually repeats but may differ in a detail not shown here. Equal entries are not always repeated. Where a structure was tested more than once in an assay, its records may differ in their call. Active and inactive are the calls of the source. The calls were made as follows: active = hit-call score of the fitted dose curve at least 0.9, where 1 is the maximum; inactive = score below 0.9.

What was measured:
[1] = read-out: Human Leukocyte Antigen - DR isotype (HLADR), HLA-DRA (gene 3122); experiment: BSK_CASM3C_HLADR: BioMAP Diversity Plus: CASM3C Assay for Human Leukocyte Antigen - DR isotype (HLADR) Biomarker Activity (AID 2283043); settings: primary human coronary artery smooth muscle cells; actives raise or lower the signal;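 also: cell-surface HLA-DR protein level quantified by ELISA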
[2] = read-out: Macrophage colony-stimulating factor (MCSF), CSF1 (gene 1435); experiment: BSK_CASM3C_MCSF: BioMAP Diversity Plus: CASM3C Assay for Macrophage colony-stimulating factor (MCSF) Biomarker Activity (AID 2283044); settings: primary human coronary artery smooth muscle cells; actives raise or lower the signal;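 also: M-CSF protein amount quantified by ELISA after 24 h exposure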
[3] = read-out: Low-density lipoprotein receptor (LDLR), LDLR (gene 3949); experiment: BSK_CASM3C_LDLR: BioMAP Diversity Plus: CASM3C Assay for Low-density lipoprotein receptor (LDLR) Biomarker Activity (AID 2283045); settings: primary human coronary artery smooth muscle cells; actives raise or lower the signal;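 also: LDLR protein level on the cell surface quantified by ELISA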
[4] = read-out: Monocyte Chemoattractant Protein-1 (MCP1), CCL2 (gene 6347); experiment: BSK_CASM3C_MCP1: BioMAP Diversity Plus: CASM3C Assay for Monocyte Chemoattractant Protein-1 (MCP1) Biomarker Activity (AID 2283046); settings: primary human coronary artery smooth muscle cells; actives raise or lower the signal;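 also: MCP-1 level quantified by ELISA 24 h after dosing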
[5] = BSK_CASM3C_Proliferation: Cell Proliferation Assessment in the BioMAP Diversity Plus: CASM3C Assay (AID 2283047); settings: primary human coronary artery smooth muscle cells;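 also: sulforhodamine B total protein stain as relative cell number at 560 nm; sub-confluent cells exposed 48 h before staining; fitted both ways against DMSO so gain or loss of cell number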
[6] = read-out: Monokine induced gamma interferon (MIG), CXCL9 (gene 4283); experiment: BSK_CASM3C_MIG: BioMAP Diversity Plus: CASM3C Assay for Monokine induced gamma interferon (MIG) Biomarker Activity (AID 2283048); settings: primary human coronary artery smooth muscle cells; actives raise or lower the signal;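 also: MIG protein level measured by ELISA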
[7] = read-out: serum amyloid A (SAA), SAA1 (gene 6288); experiment: BSK_CASM3C_SAA: BioMAP Diversity Plus: CASM3C Assay for serum amyloid A (SAA) Biomarker Activity (AID 2283049); settings: primary human coronary artery smooth muscle cells; actives raise or lower the signal;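 also: SAA protein level quantified by ELISA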
[8] = BSK_CASM3C_SRB: Viability Assessment in the BioMAP Diversity Plus: CASM3C Assay (AID 2283050); settings: primary human coronary artery smooth muscle cells;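 also: cells exposed to compound for 24 h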
[9] = read-out: Thrombomodulin, THBD (gene 7056); experiment: BSK_CASM3C_Thrombomodulin: BioMAP Diversity Plus: CASM3C Assay for Thrombomodulin Biomarker Activity (AID 2283051); settings: primary human coronary artery smooth muscle cells; actives raise or lower the signal;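 also: thrombomodulin protein level measured by ELISA 24 h after dosing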
[10] = read-out: Tissue Factor, F3 (gene 2152); experiment: BSK_CASM3C_TissueFactor: BioMAP Diversity Plus: CASM3C Assay for Tissue Factor Biomarker Activity (AID 2283052); settings: primary human coronary artery smooth muscle cells; actives raise or lower the signal;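 also: cell surface tissue factor protein level read by ELISA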
[11] = read-out: Interferon-gamma inducible Protein 10 (IP10), CXCL10 (gene 3627); experiment: BSK_hDFCGF_IP10: BioMAP Diversity Plus: hDFCGF Assay for Interferon-gamma inducible Protein 10 (IP10) Biomarker Activity (AID 2283053); settings: primary human foreskin fibroblasts; actives raise or lower the signal
Method in brief: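 IP-10 levels, quantified by ELISA, are taken from human foreskin fibroblast cultures 24 h after chemical treatment, with DMSO serving as negative control and baseline for bidirectional analysis.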

[12] = read-out: Urokinase-type plasminogen activator receptor (uPAR), PLAUR (gene 5329); experiment: BSK_CASM3C_uPAR: BioMAP Diversity Plus: CASM3C Assay for Urokinase-type plasminogen activator receptor (uPAR) Biomarker Activity (AID 2283054); settings: primary human coronary artery smooth muscle cells; actives raise or lower the signal;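 also: cell-surface uPAR protein level quantified by ELISA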
[13] = read-out: Vascular cell adhesion molecule 1 (VCAM1), VCAM1 (gene 7412); experiment: BSK_CASM3C_VCAM1: BioMAP Diversity Plus: CASM3C Assay for Vascular cell adhesion molecule 1 (VCAM1) Biomarker Activity (AID 2283055); settings: primary human coronary artery smooth muscle cells; actives raise or lower the signal;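 also: VCAM-1 protein level quantified by ELISA on the cells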
[14] = read-out: Collagen III, COL3A1 (gene 1281); experiment: BSK_hDFCGF_CollagenIII: BioMAP Diversity Plus: hDFCGF Assay for Collagen III Biomarker Activity (AID 2283056); settings: primary human foreskin fibroblasts; actives raise or lower the signal
Method in brief: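 Human foreskin fibroblast primary cultures sampled 24 h after dosing; Collagen III quantified by ELISA. Signal fitted bidirectionally against DMSO baseline.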

[15] = read-out: Epidermal growth factor receptor (EGFR), EGFR (gene 1956); experiment: BSK_hDFCGF_EGFR: BioMAP Diversity Plus: hDFCGF Assay for Epidermal growth factor receptor (EGFR) Biomarker Activity (AID 2283057); settings: primary human foreskin fibroblasts; actives raise or lower the signal
Method in brief: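 Measured by ELISA: EGFR levels on primary human foreskin fibroblasts 24 h after chemical treatment, analysed relative to DMSO with bidirectional fitting.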

[16] = read-out: Interleukin-8 (IL8), CXCL8 (gene 3576); experiment: BSK_hDFCGF_IL8: BioMAP Diversity Plus: hDFCGF Assay for Interleukin-8 (IL8) Biomarker Activity (AID 2283058); settings: primary human foreskin fibroblasts; actives raise or lower the signal
Method in brief: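 Primary human foreskin fibroblasts (hDFCGF system) dosed with chemical; IL-8 measured by ELISA 24 hours later. Bidirectional curve fitting relative to DMSO baseline; cytotoxicity tracked in parallel cultures by SRB total protein staining.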

[17] = BSK_hDFCGF_Proliferation: Cell Proliferation Assessment in the BioMAP Diversity Plus: hDFCGF Assay (AID 2283059); settings: primary human foreskin fibroblasts;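 also: curves fitted for both rise and fall of signal versus DMSO baseline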
Method in brief: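 Total protein read at 560 nm after 0.1% SRB staining of TCA-fixed human skin fibroblasts, […]. Activity is fitted in both directions relative to DMSO as baseline.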

[18] = read-out: Macrophage colony-stimulating factor (MCSF), CSF1 (gene 1435); experiment: BSK_hDFCGF_MCSF: BioMAP Diversity Plus: hDFCGF Assay for Macrophage colony-stimulating factor (MCSF) Biomarker Activity (AID 2283060); settings: primary human foreskin fibroblasts; actives raise or lower the signal
Method in brief: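 Human foreskin fibroblast primary cultures; M-CSF measured by ELISA 24 hours after chemical dosing. Bidirectional fitting relative to DMSO, with overt cytotoxicity tracked by parallel SRB total-protein staining (0.1% SRB, 10% TCA fixation, 560 nm).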

[19] = BSK_hDFCGF_SRB: Viability Assessment in the BioMAP Diversity Plus: hDFCGF Assay (AID 2283061); settings: primary human foreskin fibroblasts;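 also: cells exposed to compound for 24 h before the read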
Method in brief: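 Human foreskin fibroblasts in 96-well plates were treated 24 h. Total protein was measured by 0.1% SRB staining after 10% TCA fixation, read at 560 nm. Data were fitted bidirectionally against DMSO.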

[20] = read-out: TIMP metallopeptidase inhibitor 1 (TIMP1), TIMP1 (gene 7076); experiment: BSK_hDFCGF_TIMP1: BioMAP Diversity Plus: hDFCGF Assay for TIMP metallopeptidase inhibitor 1 (TIMP1) Biomarker Activity (AID 2283062); settings: primary human foreskin fibroblasts; actives raise or lower the signal
Method in brief: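 Human foreskin fibroblast primary cultures dosed for 24 h; secreted/surface TIMP-1 quantified by ELISA. Bidirectional curve fitting against DMSO baseline; cytotoxicity tracked in parallel cultures by SRB total-protein staining.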

Measured: AC50

Cc1ccc(C)c(O)c1
not listed: [20]
inactive: all other assays above

Cn1cnc([N+](=O)[O-])c1Sc1ncnc2nc[nH]c12
inactive: [1] | [2] | [3] | [4] | [6] | [7] | [8] | [9] | [10] | [11] | [12] | [13] | [14] | [15] | [16] | [17] | [18] | [19]
active: [1] 11.3 µM | [5] 10.2 µM and 12 µM and 4.25 µM | [11] 4.43 µM and 7.98 µM | [13] 15.6 µM and 8.5 µM | [14] 4.26 µM | [17] 19.9 µM | [18] 7.13 µM and 9.58 µM

O=C(O)c1cccc(Oc2ccccc2)c1
not listed: [20]
inactive: all other assays above

CC(C)=CCCC(C)CCO (configuration not stated)
active: [17] 26.4 µM
inactive: all other assays above

CC(O)CN(CCN(CC(C)O)CC(C)O)CC(C)O (configuration not stated)
inactive: all assays above

O=C(O)c1cccc(N(Cc2cccnc2)c2ccc(OC(F)F)c(OC(F)F)c2)c1
active: [1] 8.72 µM | [2] 11.7 µM | [5] 6.98 µM
inactive: all other assays above

CN(C)c1ccc(N=NS(=O)(=O)O)cc1
active: [14] 4.35 µM | [17] 12.8 µM | [18] 9.62 µM
not listed: [20]
inactive: all other assays above

CCCC(=O)OCC
inactive: all assays above

CC(C)CCO
active: [17] 17.2 µM
inactive: all other assays above

O=C(NS(=O)(=O)/C=C/c1ccccc1)c1ccc(F)cc1Cl
active: [5] 6.8 µM | [17] 12.9 µM
inactive: all other assays above

CCOCCOCCOCCO
inactive: all assays above

CNCc1ccc(NC(=O)c2c[nH]c3c2C(=O)CCC3)cc1
inactive: all assays above

O=c1[nH]c2ccc(S(=O)CCN3CCC(Cc4ccc(F)cc4)CC3)cc2o1 (configuration not stated)
active: [14] 13.9 µM | [17] 4.49 µM
inactive: all other assays above

CCOCCO
not listed: [20]
inactive: all other assays above

CC[C@H]1OC(=O)[C@H](C)[C@@H](O[C@H]2C[C@@](C)(OC)[C@@H](O)[C@H](C)O2)[C@H](C)[C@@H](O[C@@H]2O[C@H](C)C[C@H](N(C)C)[C@H]2O)[C@](C)(O)C[C@@H](C)C(=O)[C@H](C)[C@@H](O)[C@]1(C)O
inactive: all assays above

CC(C)=CCC/C(C)=C\CO
active: [17] 0.171 µM
inactive: all other assays above

Nc1cccc(N)c1
active: [17] 0.148 µM
not listed: [20]
inactive: all other assays above

Oc1ccc2c(c1)-c1ccccc1C2
active: [5] 6.61 µM | [17] 29.8 µM
inactive: all other assays above

CCn1nc(Cc2ccccc2)cc1C1CCN(C[C@H]2C[C@H](N(C)[C@@H](C(=O)O)C(C)C)C[C@@H]2c2cccc(F)c2)CC1
active: [17] 12.9 µM
inactive: all other assays above

COC(=O)CC(=O)OC
inactive: all assays above

C=CC(=C)CCC=C(C)C
not listed: [20]
inactive: all other assays above

COC(=O)c1ccccc1O
inactive: all assays above

O=P(OC(CCl)CCl)(OC(CCl)CCl)OC(CCl)CCl
active: [5] 20 µM | [9] 15.7 µM | [14] 12 µM | [17] 16.2 µM
not listed: [20]
inactive: all other assays above

CC(C)CC(C)(O)C#CC(C)(O)CC(C)C (configuration not stated)
not listed: [20]
inactive: all other assays above

CCNc1ccccc1
inactive: all assays above
